# Assay results: PubChem BioAssay (NCI)
# Compounds without any hit were thinned out: in the full panel of roughly 83,000, 20% have a hit.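 The endpoint reported here, percent growth, reads 100 for growth as untreated, 0 for no net growth and -100 for all cells dead.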 Values without a mark were called inactive. Calls of active or inactive are those of the source. How the source made its calls: active means growth percent below 10; inactive means the rest.
# Tests used:
# Test in all cases: NCI-60 one-dose screen, 48 h (100 = growth as untreated, 0 = no growth, -100 = all killed)
# Conditions in all cases: 10 µM unless noted
# NCI-H23 lung = tested on: NCI-H23 lung
# NCI-H226 lung = tested on: NCI-H226 lung
# NCI-H322M lung = tested on: NCI-H322M lung
# HOP-62 NSCLC = tested on: HOP-62 NSCLC
# NCI-H460 lung = tested on: NCI-H460 lung
# HOP-92 NSCLC = tested on: HOP-92 NSCLC
# NCI-H522 lung = tested on: NCI-H522 lung
# A549/ATCC NSCLC = tested on: A549/ATCC NSCLC
# 786-0 renal = tested on: 786-0 renal
# COLO 205 colon = tested on: COLO 205 colon
# DU-145 prostate = tested on: DU-145 prostate
# K-562 leukemia = tested on: K-562 leukemia
# MALME-3M melanoma = tested on: MALME-3M melanoma
# MDA-MB-231 breast = tested on: MDA-MB-231 breast
# RXF 393 renal = tested on: RXF 393 renal
# SF-268 CNS = tested on: SF-268 CNS
# SF-295 CNS = tested on: SF-295 CNS
# SF-539 CNS = tested on: SF-539 CNS
# UACC-257 melanoma = tested on: UACC-257 melanoma
# M14 melanoma = tested on: M14 melanoma
Structure (SMILES),growth (NCI-H23 lung),growth (NCI-H226 lung),growth (NCI-H322M lung),growth (HOP-62 NSCLC),growth (NCI-H460 lung),growth (HOP-92 NSCLC),growth (NCI-H522 lung),growth (A549/ATCC NSCLC),growth (786-0 renal),growth (COLO 205 colon),growth (DU-145 prostate),growth (K-562 leukemia),growth (MALME-3M melanoma),growth (MDA-MB-231 breast),growth (RXF 393 renal),growth (SF-268 CNS),growth (SF-295 CNS),growth (SF-539 CNS),growth (UACC-257 melanoma),growth (M14 melanoma)
CCCC/C(=N\N=C(N)N)c1ccc(F)cc1,34.9%,31.6%,61.5%,27.9%,16.2%,31.4%,10.2%,31.8%,26.8%,8.47% (active),44.1%,10.4%,40.6%,59.3%,-5.71% (active),45.2%,18.4%,11.7%,44.1%,13.7%
CC(=O)c1cccc(NS(=O)(=O)c2cccc(C(=O)Nc3ccc(Br)cc3)c2)c1,29.4% [25 µM],49.3% [25 µM],73.4% [25 µM],68.9% [25 µM],63.4% [25 µM],33.9% [25 µM],48.8% [25 µM],58% [25 µM],56.2% [25 µM],61% [25 µM],75.4% [25 µM],33% [25 µM],42.1% [25 µM],73.8% [25 µM],61.5% [25 µM],51.4% [25 µM],27.3% [25 µM],65.3% [25 µM],36.4% [25 µM],51.7% [25 µM]
C=C(C)[C@@H]1CC[C@]2(C(=O)NCC(=O)OC)CC[C@]3(C)[C@H](CC[C@@H]4[C@@]5(C)Cc6c([nH]c7ccccc67)C(C)(C)[C@@H]5CC[C@]43C)[C@@H]12,68.6%,63.5%,85.8%,82.8%,74.6%,91.1%,60.5%,60.7%,75%,86.1%,83.8%,44.9%,93.9%,82.2%,76%,74.7%,76.7%,85.1%,75.7%,89.5%
CCOC(=O)C1=C(C)NC(C)=C(C(=O)OCC)C1c1cc(Br)c(O)c(OC)c1,34.3%,32.7%,55.3%,31.8%,18.7%,16.3%,-37.5% (active),33.2%,29.1%,104%,20.8%,25.5%,33.3%,53.7%,-26.6% (active),54.9%,16.2%,22.8%,59.1%,3.03% (active)
C#CC(=O)Nc1cccc2c1cc(C)n2-c1nc2c(c(NCc3ccccc3)n1)CCCC2,-43.1% (active),-40.2% (active),-82.4% (active),-46.8% (active),-48.3% (active),-53.8% (active),-82.2% (active),-46.5% (active),-53.1% (active),-69.1% (active),-97.1% (active),-13.5% (active),-64.4% (active),-53% (active),-94.4% (active),-29.7% (active),-85.4% (active),-79.7% (active),-73% (active),-65.3% (active)
CCOC(=O)N1CCN(CCCCl)CC1,103%,102%,101%,109%,105%,95%,95.4%,94.8%,98.4%,113%,115%,96.2%,102%,100%,118%,104%,98.8%,97.7%,96.6%,101%
N#Cc1c(Nc2ccccc2)nn2cc(-c3nc4ccccc4s3)c(N)nc12,60.3%,65.6%,86.2%,92.9%,61.8%,80.6%,72.8%,80.6%,76.3%,114%,66%,74.8%,40.4%,72.5%,87.8%,70%,99%,58%,83.7%,58.8%
CCCCCCCCOC(=O)c1ccc(O)c(OC)c1,92.5%,88.5%,86.9%,99.3%,104%,84.9%,73%,89.6%,106%,114%,104%,116%,99.7%,85%,100%,83.8%,98.7%,92.6%,86.6%,106%
C=C1C(=O)O[C@H]2[C@H]1CC/C(COC(=O)/C=C/c1c[nH]c3ccccc13)=C\CC[C@@]1(C)O[C@@H]21,-53% (active),-71.4% (active),-48.2% (active),-73.5% (active),-70.8% (active),-91.4% (active),-63.1% (active),-78.7% (active),-90.4% (active),-68.8% (active),-73.5% (active),-3.41% (active),-83.5% (active),-78.4% (active),-94.3% (active),-72.8% (active),21.8%,-95.5% (active),-90.4% (active),-76.9% (active)
CC(=O)O[C@]1(C(C)=O)CC[C@H]2[C@@H]3C=C(Cl)C4=CC(=O)CC[C@]4(C)[C@H]3CC[C@@]21C,114%,94.4%,106%,106%,105%,96.7%,72.2%,91.5%,99.4%,133%,122%,96.7%,125%,88.1%,109%,111%,113%,102%,97.2%,103%
O=C(Nc1cccc(Cl)c1)c1cc(Cl)ccc1O,0.837% (active),-2.52% (active),4.17% (active),5.65% (active),2.08% (active),-32% (active),-2.31% (active),14.7%,5.54% (active),78.6%,24.1%,15.5%,-17.8% (active),1.35% (active),-12.3% (active),18%,-60.3% (active),19.4%,-4.11% (active),8.3% (active)
CCCCCOc1ccc(/C=N/Nc2cc(C)nc3ccc(Br)cc23)cc1,75.1%,91.5%,65.1%,58.1%,-57.9% (active),69.7%,1.99% (active),2.38% (active),-90.9% (active),-50.4% (active),0.579% (active),-19.6% (active),-35.9% (active),-51.4% (active),-82.9% (active),87.2%,-84.8% (active),-83.7% (active),102%,15.5%
CC(=O)OC1CCC2(C)C(CCC3C4CC=C(C(C)=O)C4(C)OC(=O)CC32)C1 (stereo not given),34.7%,45%,95.7%,61%,78.1%,-21.2% (active),-81.1% (active),59.1%,64%,2.72% (active),38.2%,-12.4% (active),-25.6% (active),35.3%,-60.5% (active),53%,73.1%,61.7%,-74.9% (active),-31.6% (active)
CNC(=O)NCC1OC(n2cnc3c(NC(=O)Nc4ccccc4)ncnc32)C(O[Si](C)(C)C(C)(C)C)C1O[Si](C)(C)C(C)(C)C (stereo not given),36.3%,49%,87.3%,61.7%,-6.74% (active),-2.68% (active),46.2%,23%,16.5%,-100% (active),52.2%,34.5%,48.9%,37.7%,-37% (active),36%,45.1%,33.4%,42.8%,33%
Cc1cc(Nc2cccc(C(F)(F)F)c2)n2c(nc3ccccc32)c1C#N,25.1%,40.1%,36.9%,53.6%,17%,-2.32% (active),20.7%,43.7%,58.9%,36.9%,53.9%,22.1%,60.6%,54.2%,61.3%,51.3%,53.9%,40.9%,11.9%,54.4%
